Measured values reported in PubChem BioAssay (NCI).
Compounds without any hit were thinned out: in the full panel of roughly 83,000, 20% have a hit.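 Interpretation: 100, growth as untreated; towards 0, rising growth inhibition; 0, no net growth; 0 to -100, cell death. Compounds scoring below 10 were considered active.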 Active and inactive are the calls of the source.

How the values were obtained:
Test in all cases: NCI-60 one-dose screen, 48 h (100 = growth as untreated, 0 = no growth, -100 = all killed)
Settings in all cases: 10 µM unless noted
[1] = tested on: HCT-15 colon
[2] = tested on: HT29 colon
[3] = tested on: SNB-75 CNS
[4] = tested on: SNB-19 CNS
[5] = tested on: U251 CNS
[6] = tested on: PC-3 prostate
[7] = tested on: SK-MEL-5 melanoma
[8] = tested on: UACC-62 melanoma
[9] = tested on: LOX IMVI melanoma
[10] = tested on: SK-MEL-28 melanoma
[11] = tested on: SK-MEL-2 melanoma
[12] = tested on: EKVX NSCLC
[13] = tested on: SN12C renal
[14] = tested on: UO-31 renal
[15] = tested on: TK-10 renal
[16] = tested on: ACHN renal
[17] = tested on: CAKI-1 renal
[18] = tested on: A498 renal
[19] = tested on: MOLT-4 leukemia
[20] = tested on: CCRF-CEM leukemia

Measured: growth

CCN1C(=O)N(CC)C2Nn3c(s/c(=C\c4cccc(F)c4)c3=O)=NC21 (centres undefined)
inactive: [1] 56.6% | [2] 39.1% | [4] 80.7% | [5] 73.2% | [6] 52.9% | [7] 42.6% | [8] 67.7% | [9] 69.7% | [10] 75.6% | [11] 85.3% | [12] 79% | [13] 79.6% | [14] 65.1% | [15] 109% | [16] 66.7% | [17] 48.9% | [18] 46.1% | [19] 94.9%
active: [3] 6.29%

C=C1C(=O)O[C@H]2[C@H]1CC/C(COC(=O)NCCc1ccc(OC)cc1)=C\CC[C@@]1(C)O[C@@H]21
active: [1] -7.21% | [2] -58.3% | [8] -46.7% | [9] -26.8% | [10] -5.94% | [14] -82.8% | [15] -7.32% | [16] -6.86% | [17] -2.71% | [20] 3.44% | [19] 2.83%
inactive: [3] 79.4% | [4] 45.8% | [5] 59.3% | [6] 45.6% | [7] 72.3% | [11] 63.4% | [12] 53.3% | [13] 11.7% | [18] 62%

O=C1OC(c2ccccc2)=N/C1=C\c1ccc([N+](=O)[O-])cc1
inactive: [1] 104% | [2] 98.8% | [3] 84.8% | [4] 107% | [5] 102% | [6] 94.4% | [7] 99.2% | [8] 95.5% | [9] 96.9% | [10] 102% | [11] 105% | [12] 99.9% | [13] 100% | [14] 91.7% | [15] 97.4% | [16] 102% | [18] 87.4% | [20] 114% | [19] 102%

COc1ccc(/C=C2\Oc3cc(OCCN4CCCC4)ccc3C2=O)c(OC)c1
inactive: [1] 80.2% | [2] 17.6% | [3] 93.2% | [4] 92.2% | [5] 76.5% | [6] 84.9% | [7] 90.2% | [8] 101% | [9] 81.2% | [10] 96.9% | [11] 101% | [12] 98.1% | [13] 92.2% | [14] 81.2% | [15] 115% | [16] 95.7% | [17] 92.4% | [18] 88.5% | [19] 86.7%

C#CCC1(c2ccc(F)c(F)c2)NS(=O)(=O)c2ccccc21 (centres undefined)
inactive: [1] 103% | [2] 82.9% | [3] 99.1% | [4] 108% | [5] 96.4% | [6] 91.8% | [7] 103% | [8] 106% | [9] 98% | [10] 121% | [11] 91.2% | [12] 103% | [13] 106% | [14] 86.4% | [15] 83.6% | [16] 113% | [17] 94.4% | [18] 109% | [20] 99.2% | [19] 90%

O=c1cc(C2NCCc3c2[nH]c2ccccc32)c2c(ccc3ccccc32)o1 (centres undefined)
inactive: [1] 44.5% | [2] 56.2% | [3] 51.6% | [4] 88.3% | [5] 66.1% | [6] 56% | [7] 76.4% | [8] 48.7% | [9] 36.8% | [10] 92.7% | [11] 36.2% | [12] 75.3% | [13] 87.5% | [14] 26.2% | [15] 71.7% | [16] 31.7% | [18] 46.3% | [20] 77.8% | [19] 75.1%

CCN1C(=O)N(CC)C2C1NN=c1s/c(=C\c3cccc(F)c3)c(=O)n12 (centres undefined)
active: [3] 6.61% | [7] -30.7% | [18] -15.3%
inactive: [1] 15.7% | [2] 10.4% | [4] 34.6% | [5] 29.4% | [6] 24.7% | [8] 33.3% | [9] 24.4% | [10] 57.8% | [11] 51.5% | [12] 64.3% | [13] 31.5% | [14] 50.8% | [15] 61.8% | [16] 29.1% | [17] 40.8% | [19] 19.1%

CCn1cc(C2NC(=O)c3cc(F)ccc3N2)c2cccc(Cl)c21 (centres undefined)
inactive: [4] 34.3% | [6] 22.3% | [7] 19.3% | [8] 28.2% | [9] 16.5% | [10] 58.2% | [11] 17.5% | [12] 37.6% | [13] 29.8% | [15] 50.4% | [16] 33.5% | [17] 34% | [19] 10.8%
active: [1] 9.89% | [2] 3.35% | [3] -24.9% | [5] -14.2% | [18] -11.4% | [20] 5.2%

O=C1NCC(c2cc3ccccc3[nH]c2=O)Nc2ccccc21 (centres undefined)
inactive: [1] 106% | [2] 98.3% | [3] 99.6% | [4] 102% | [5] 102% | [6] 93.2% | [7] 97.2% | [8] 98.3% | [9] 98.5% | [10] 103% | [11] 100% | [12] 106% | [13] 99.7% | [15] 87.8% | [16] 99.7% | [17] 88.1% | [18] 104% | [20] 110% | [19] 111%

O=[N+]([O-])c1c(S(=O)(=O)O)cc2cc(S(=O)(=O)O)ccc2c1[N+](=O)[O-]
inactive: [1] 101% | [2] 103% | [3] 98.1% | [4] 108% | [5] 100% | [6] 100% | [7] 100% | [8] 97% | [9] 94.3% | [10] 103% | [11] 107% | [12] 101% | [13] 101% | [15] 93% | [16] 98.8% | [18] 106% | [20] 107% | [19] 93.8%

COc1cc(/C=C/C(=O)c2ccc(NC(=O)CN3CCN(c4cc5c(cc4F)c(=O)c(C(=O)O)cn5C4CC4)CC3)cc2)cc(OC)c1OC
inactive: [1] 18.2% | [3] 76.6% | [4] 34.9% | [6] 21.5% | [10] 34% | [11] 30% | [13] 10.3% | [15] 19.1% | [16] 10.8% | [17] 57.2%
active: [2] -3.37% | [5] -55.8% | [7] -42.9% | [8] -23.5% | [9] -54.7% | [14] 2.96% | [18] -43.8% | [20] -13.7% | [19] -1.1%

CC(=O)OCC1OC(OCC2OC(OC(C)=O)C(OC(C)=O)C(OC(C)=O)C2OC(C)=O)C(OC(C)=O)C(OC(C)=O)C1OC(C)=O (centres undefined)
inactive: [1] 96.7% | [2] 103% | [3] 92.8% | [4] 100% | [5] 92% | [6] 93.5% | [7] 94.2% | [8] 92.2% | [9] 95.7% | [10] 104% | [11] 107% | [13] 95.1% | [14] 95.4% | [15] 106% | [16] 94.7% | [17] 94.7% | [18] 87% | [20] 99.6% | [19] 104%
